Experiment [1] is described as follows: reducers of endogenous Her2 protein level, primary screen, SKBR3 breast tumor cells, AlphaScreen, ATP viability (AID 461;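 active = Her2 level under about 52% in both replicate screens, with viability over 70% of control, limit read from the data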;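 as to Her2 level: lower value means less Her2 protein in the cells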;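 as to viability: percent of carrier control wells set as 100% viability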). The conditions noted are these: 18-24 h, measured here: SKBR3 viability, ATP luminescence, at 10 µM.
Experiment [2] deals with Receptor tyrosine-protein kinase erbB-2 (Homo sapiens) (UniProt P04626). Described as above. The conditions noted are these: 18-24 h, at 10 µM, stronger effect = lower value.
The nature of experiment [3]: SK-BR-3 cell growth inhibitors, pilot screen, 24 h, human (AID 572).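 Also: compound exposure lasted between 18 and 24 h rather than exactly 24 h; 100% = carrier-treated control wells.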 Particulars: SK-BR-3 viability, CellTiter-Glo luminescence, at 10 µM, stronger effect = lower value.
The nature of experiment [4]: HUVEC growth inhibition – cell-based, human, primary screen (AID 575;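 active = viability at or below 30% in both replicate assays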;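 also: 100% = median of untreated cell wells with 0.1% DMSO on each plate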). Particulars: HUVEC proliferation, CellTiter-Glo luminescence, 72 h; at 10 µM; stronger effect = lower value. (ATP-based viability assays read luminescence as a measure of living cells.)
Experiment [5] in a line: growth inhibitors of H69AR lung tumor, primary screen, human, duplicate replicates (AID 580;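 active = viability at or under a set limit in both replicates, limit being median viability minus 3 SD, cut at about 48% in these data, passing the limit was not always enough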;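 also: 100% = mean luminescence of untreated wells and 0% = no signal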). Particulars: H69AR lung tumor cells viability, ATP luminescence, 72 h; at 10 µM; stronger effect = lower value.
Experiment [6] in a line: reversal of MRP1-mediated doxorubicin resistance, pilot screen, H69AR cells, doxorubicin co-treatment (AID 601;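 active = viability loss from added drug above about 55%, and viability with drug at most 40%, in both replicates, limit read from the data, passing the limit was not always enough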). The conditions noted are these: CellTiter-Glo, 72 h, at 10 µM; for differential viability (reversal): stronger effect = higher value.
A short description of experiment [7]: 384-well plate pilot, post-Golgi transport modulator project, inhibition of yeast transport mutant growth (AID 636; in the data active = inhibition above about 31%). Particulars: absorbance 615 nm, about 18 h, stronger effect = higher value.
Experiment [8] can be described thus: growth suppression of yeast trafficking mutant, preliminary HTS, modulators of trafficking downstream of Golgi apparatus project, 1536-format plate, OD 615 nm (AID 637; in the data active = inhibition above about 30%). The conditions noted are these: yeast transport mutant growth, absorbance 615 nm, 18 h; stronger effect = higher value.
A short description of experiment [9]: OD615 S. cerevisiae growth inhibition, permissive medium, pilot counter-assay, permissive growth control for S. cerevisiae lifespan shortening project (AID 705;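 active = growth inhibition above 25% in both replicates, a cutoff set 3 SD above the mean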). The conditions noted are these: OD615, 24 h, at 10 µM, stronger effect = higher value.
A short description of experiment [10]: Restrictive medium S. cerevisiae growth inhibition, OD615, pilot screen of yeast lifespan reduction project, restrictive growth control (AID 706;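 active = growth inhibition above a set limit, 3 SD over mean compound inhibition, in both replicates, cut at about 43% in these data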;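 also: modified DeaD lifespan yeast strain shifted to restrictive glucose medium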). Particulars: OD615, 48 h, at 10 µM, stronger effect = higher value.
A short description of experiment [11]: viability gain of MRP-1-high H69AR cells under doxorubicin, pilot screen, MRP-1 activator project, CellTiter-Glo, duplicate (AID 807;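 active = viability increase at or above a cutoff of the median across tested compounds plus 3 SD, cut at about 8.5% in these data, passing the limit was not always enough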;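 also: compound pretreatment 18-22 h then 72 h combined with doxorubicin; 0% = doxorubicin alone and 100% = vehicle without doxorubicin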). Particulars: H69AR viability with doxorubicin, CellTiter-Glo luminescence; at 10 µM; stronger effect = higher value.
Experiment [12] is described as follows: growth suppression of beta-catenin knockout HCT116, pilot screen, human colon tumor cells (AID 823;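 active = cell viability at or below a set limit in both duplicate runs, the limit being the all-compound median minus 4 SD, cut at about 23% in these data, passing the limit was not always enough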;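 also: 0% = wells killed by 20 µM Hyamine and 100% = untreated DMSO cell wells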). The conditions noted are these: CellTiter-Glo, 60 h, at 10 µM, stronger effect = lower value.
Experiment [13] in a line: growth suppression of PTEN-deleted HCT116, pilot screen, cell-based, HCT116 clonal line, CellTiter-Glo (AID 824;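 active = viability at or below 27.92% in each of two runs, the all-compound median minus 4 SD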;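 also: 0% = 20 µM Hyamine control and 100% = vehicle cell control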). Particulars: 60 h, at 10 µM, stronger effect = lower value.
Experiment [14] can be described thus: inhibitors of the yeast RAM network, pilot screen, dse1pr::URA3 reporter, 5-FOA selection (AID 869;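 active = inhibition over a set limit, the all-compound mean plus 3 SD, in both replicate runs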;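 also: 0% = DMSO wells with no growth and 100% = 10 µM 1-NA-PP1 with full growth; RAM network block rescues cells from 5-FOA so hits raise OD615 growth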). Particulars: S. cerevisiae dse1pr::URA3 5-FOA growth, OD615, 2 d; at 10 µM; stronger effect = higher value; strain carries analog-sensitive mutant Cbk1 kinase.
Experiment [15] is described as follows: RAM signaling pathway blockade in yeast – S. cerevisiae, Pdr1DBD-CYC8 efflux-inhibited sensitized strain, primary screen (AID 1298;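 active = RAM network inhibition above 8.4% in each of two replicates, 3 SD over the compound average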;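 also: 0% = DMSO untreated cells without growth and 100% = 10 µM 1-NA-PP1 full growth; higher means more yeast growth rescued from 5-FOA killing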). The conditions noted are these: S. cerevisiae cbk1-as DSE1-URA3 strain, 5-FOA growth OD615, 2 d; at 50 µM; stronger effect = higher value.
The mark [16] stands for this setting: H69AR cells + 2 uM doxorubicin, measured here: viability with 2 uM doxorubicin, stronger effect = lower value.
Where [17] appears, read: H69AR cells, compound alone cytotoxicity.

Inconclusive results are not listed. The source made the active and inactive calls.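 The calls were made as follows, unless noted: active = viability at or below 10% of carrier control in both of two separate runs; inconclusive = viability at or below 10% in only one of the two runs; inactive = the rest.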

Chain of Receptor tyrosine-protein kinase erbB-2 (Homo sapiens) (P04626 whole entry, looked up): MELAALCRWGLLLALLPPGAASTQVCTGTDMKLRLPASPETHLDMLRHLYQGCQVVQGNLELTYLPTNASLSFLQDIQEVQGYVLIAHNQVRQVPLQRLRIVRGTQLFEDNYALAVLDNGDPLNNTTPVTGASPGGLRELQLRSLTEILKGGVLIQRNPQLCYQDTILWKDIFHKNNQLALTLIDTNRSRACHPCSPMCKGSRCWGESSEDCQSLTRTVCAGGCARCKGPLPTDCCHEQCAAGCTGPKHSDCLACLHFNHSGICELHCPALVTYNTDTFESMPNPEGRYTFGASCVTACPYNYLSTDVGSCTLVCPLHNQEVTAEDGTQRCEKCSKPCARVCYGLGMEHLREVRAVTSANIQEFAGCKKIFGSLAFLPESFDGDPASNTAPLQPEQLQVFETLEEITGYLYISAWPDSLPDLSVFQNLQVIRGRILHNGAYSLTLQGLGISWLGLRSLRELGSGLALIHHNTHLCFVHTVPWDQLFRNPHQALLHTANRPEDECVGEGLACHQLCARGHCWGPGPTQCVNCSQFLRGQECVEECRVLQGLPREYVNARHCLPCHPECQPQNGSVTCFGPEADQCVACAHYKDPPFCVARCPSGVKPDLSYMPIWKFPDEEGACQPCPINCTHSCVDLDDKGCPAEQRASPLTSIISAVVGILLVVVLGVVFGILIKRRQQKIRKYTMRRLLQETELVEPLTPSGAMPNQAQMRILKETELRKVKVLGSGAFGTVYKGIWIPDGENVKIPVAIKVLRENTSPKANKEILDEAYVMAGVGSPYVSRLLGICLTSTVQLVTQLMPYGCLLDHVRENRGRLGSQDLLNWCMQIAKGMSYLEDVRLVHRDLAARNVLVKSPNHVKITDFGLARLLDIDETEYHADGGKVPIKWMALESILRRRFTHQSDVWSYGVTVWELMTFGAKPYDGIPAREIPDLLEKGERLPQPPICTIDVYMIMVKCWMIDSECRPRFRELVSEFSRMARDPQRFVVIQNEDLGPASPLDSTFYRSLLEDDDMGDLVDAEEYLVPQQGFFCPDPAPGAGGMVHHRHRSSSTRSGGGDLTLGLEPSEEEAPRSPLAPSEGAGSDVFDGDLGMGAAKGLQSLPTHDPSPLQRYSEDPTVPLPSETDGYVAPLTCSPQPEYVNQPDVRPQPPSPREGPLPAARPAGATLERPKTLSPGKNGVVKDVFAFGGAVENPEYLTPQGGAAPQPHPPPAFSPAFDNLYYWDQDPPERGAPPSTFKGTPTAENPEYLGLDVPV

With `COc1ccc(C2CC(c3ccc(Cl)cc3Cl)n3nc(N)nc3N2)cc1` (stereo not drawn), the viability (in general, a read-out of living cells in per cent, often relative to untreated cells) was 95% in [1]; 95% (inactive) in [3]; 79.8% (inactive) in experiment [4]; 90.4% (inactive) in experiment [5]; 91.1% in experiment [6] (setting [16]); 90.4% in [6] (setting [17]). Moreover, the figures for the viability in experiment [12] and in experiment [13] were 90.9% (inactive) and 91.3% (inactive), respectively. The Her2 level in experiment [2] is 93.5% (inactive). The differential viability (reversal) in experiment [6] (H69AR cells + 2 uM doxorubicin) is -0.635% (inactive). The inhibition (commonly the change of the read-out against control, counted positive when it falls) in [7] was 0.64% (inactive); in [8] it was 3.67% (inactive); in experiment [14], 1.59% (inactive). Also, the growth inhibition in experiment [9] is 7.35% (inactive); in experiment [10], 25.7% (inactive). Further, in experiment [11], the viability increase was 3.63% (inactive). Moreover, the RAM network inhibition in experiment [15] is 4.26% (inactive).
Regarding `CCCOc1ccc(C2C(C(=O)OC)=CN(CCOC)C=C2C(=O)OC)cc1`, the viability in experiment [1] was 89%; in experiment [3] it was 89% (inactive); in [4], 96.4% (inactive); in experiment [5], 90.4% (inactive); in experiment [6] (setting [16]), 92.7%; in experiment [6] (setting [17]), 90.4%. Further, the figures for the viability in experiment [12] and in [13] were 81.5% (inactive) and 84.4% (inactive), respectively. Besides, the Her2 level in [2] is 92% (inactive). Further, in [6] (H69AR cells + 2 uM doxorubicin), the differential viability (reversal) is -2.27% (inactive). In addition, the values for the inhibition in experiment [7], in experiment [8] and in experiment [14] were -3.12% (inactive), 3.11% (inactive) and 2.16% (inactive), respectively. Moreover, the growth inhibition in [9] is -11.5% (inactive); in experiment [10] it was 12.8% (inactive). Also, the viability increase in [11] was -2.37% (inactive). The RAM network inhibition in experiment [15] was 5.46% (inactive).
On to `O=C(NCCOC(=O)C1COc2ccccc2O1)C1COc2ccccc2O1` (stereo not drawn), for which the viability in experiment [1] is 92.5%; in experiment [3], 92.5% (inactive); in experiment [4], 88.5% (inactive); in experiment [5], 103% (inactive); in experiment [6] (setting [16]), 92.6%; in experiment [6] (setting [17]), 103%. The figures for the viability in [12] and in experiment [13] were 102% (inactive) and 100% (inactive), respectively. Further, in experiment [2], the Her2 level is 95% (inactive). Moreover, in experiment [6] (H69AR cells + 2 uM doxorubicin), the differential viability (reversal) was 10.3% (inactive). Also, the inhibition was -6.76% (inactive) in experiment [7], -2.79% (inactive) in experiment [8] and 0.095% (inactive) in [14]. Further, the growth inhibition in experiment [9] is -7.82% (inactive); in [10], -1.52% (inactive). In addition, the viability increase in [11] is 0.34% (inactive). In addition, the RAM network inhibition in experiment [15] was 0.89% (inactive).
For the compound `Cc1ccnc2c(N3C(=O)C4C5C=CC(C5)C4(C)C3=O)cccc12` (stereo not drawn), the viability in experiment [1] is 98%; in experiment [3], 98% (inactive); in [4], 105% (inactive); in experiment [5] it was 92.9% (inactive); in experiment [6] (setting [16]) it was 91.4%; in [6] (setting [17]), 92.9%. The viability is 93.3% (inactive) in [12] and 95.5% (inactive) in experiment [13]. In addition, the Her2 level in experiment [2] is 102% (inactive). In [6] (H69AR cells + 2 uM doxorubicin), the differential viability (reversal) was 1.47% (inactive). Moreover, the figures for the inhibition in experiment [7], in [8] and in experiment [14] were -3.47% (inactive), -5.5% (inactive) and 1.86% (inactive), respectively. The growth inhibition was -20.2% (inactive) in [9] and -11.7% (inactive) in experiment [10]. For the same compound, the viability increase in experiment [11] was -0.94% (inactive). Moreover, the RAM network inhibition in [15] is -1.63% (inactive).
With `CCCN(CCC)CCNC(=O)c1cc2c(=O)n(C)c3ccccc3c2n1C`, the viability was 89% in experiment [1]; 89% (inactive) in experiment [3]; 57.5% (inactive) in experiment [4]; 77.1% (inactive) in experiment [5]; 64% in experiment [6] (setting [16]); 77.1% in experiment [6] (setting [17]). In addition, the results for the viability in [12] and in experiment [13] were 69.6% (inactive) and 73.4% (inactive), respectively. In experiment [2], the Her2 level is 98.5% (inactive). The differential viability (reversal) in experiment [6] (H69AR cells + 2 uM doxorubicin) was 13% (inactive). For the same compound, the figures for the inhibition in [7], in experiment [8] and in experiment [14] were -2.53% (inactive), 1.67% (inactive) and 1.12% (inactive), respectively. The growth inhibition in experiment [9] is 6.58% (inactive); in experiment [10], 1.31% (inactive). For the same compound, the viability increase in experiment [11] is -6.19% (inactive). In addition, in [15], the RAM network inhibition was 0.57% (inactive).
Consider `CC1CCN(C(=O)Cn2cc3c(n2)CCCC3)CC1`, for which the viability in [1] is 97%; in experiment [3] it was 97% (inactive); in experiment [4], 97.1% (inactive); in experiment [5], 96.4% (inactive); in [6] (setting [16]), 101%; in experiment [6] (setting [17]), 96.4%. Moreover, the viability in experiment [12] is 100% (inactive); in [13], 99.9% (inactive). Also, in experiment [2], the Her2 level was 116% (inactive). Also, the differential viability (reversal) in experiment [6] (H69AR cells + 2 uM doxorubicin) is -4.43% (inactive). In addition, the inhibition in experiment [7] was 6.67% (inactive); in experiment [8], -4.5% (inactive); in [14], 0.615% (inactive). In addition, the growth inhibition in experiment [9] is -7.6% (inactive); in [10] it was -2.46% (inactive). Also, the viability increase in experiment [11] is 0.91% (inactive). Besides, in [15], the RAM network inhibition was 3.48% (inactive).
As for `COc1ccc(N(C)C(=O)CCS(=O)(=O)c2cccc3nonc23)c(OC)c1`, the viability was 89% in experiment [1]; 89% (inactive) in experiment [3]; 95.7% (inactive) in [4]; 104% (inactive) in experiment [5]; 93.9% in [6] (setting [16]); 104% in [6] (setting [17]). In addition, the values for the viability in experiment [12] and in experiment [13] were 100% (inactive) and 98.8% (inactive), respectively. Moreover, the Her2 level in experiment [2] is 86.5% (inactive). Besides, the differential viability (reversal) in experiment [6] (H69AR cells + 2 uM doxorubicin) was 9.71% (inactive). The inhibition in [7] is -6.71% (inactive); in [8] it was -3.49% (inactive); in experiment [14], 1.43% (inactive). Moreover, the figures for the growth inhibition in experiment [9] and in [10] were -16.1% (inactive) and -20.6% (inactive), respectively. For the same compound, the viability increase in experiment [11] is -0.31% (inactive). Also, the RAM network inhibition in experiment [15] was 3.65% (inactive).
Regarding `COc1ccc(Cl)cc1S(=O)(=O)N1CCN(c2ccc(F)cc2)CC1`, the viability in [1] was 80%; in [3], 80% (inactive); in [4], 90.1% (inactive); in experiment [5], 75.8% (inactive); in experiment [6] (setting [16]), 87.4%; in [6] (setting [17]), 75.8%. Besides, the viability is 82.4% (inactive) in experiment [12] and 89.7% (inactive) in experiment [13]. Also, the Her2 level in [2] was 82% (inactive). In addition, the differential viability (reversal) in experiment [6] (H69AR cells + 2 uM doxorubicin) is -11.6% (inactive). The inhibition in [7] was 4.23% (inactive); in [8], 12.7% (inactive); in experiment [14], -0.355% (inactive). Moreover, the growth inhibition was -13% (inactive) in experiment [9] and -15.5% (inactive) in experiment [10]. The viability increase in experiment [11] is -2.08% (inactive). Besides, the RAM network inhibition in experiment [15] was 1.85% (inactive).
With `Cc1ccc(C(=O)NC(Cc2c[nH]c3ccccc23)C(=O)O)o1` (stereo not drawn), the viability in experiment [1] is 95.5%; in experiment [3] it was 95.5% (inactive); in experiment [4], 87.3% (inactive); in experiment [5], 88.9% (inactive); in experiment [6] (setting [16]) it was 87.1%; in [6] (setting [17]), 88.9%. Moreover, the viability was 96.2% (inactive) in experiment [12] and 96.4% (inactive) in experiment [13]. Moreover, the Her2 level in experiment [2] is 130% (inactive). Also, the differential viability (reversal) in experiment [6] (H69AR cells + 2 uM doxorubicin) is 1.82% (inactive). In addition, the inhibition in experiment [7] is 1.95% (inactive); in experiment [8], -5% (inactive); in experiment [14] it was 1.82% (inactive). Moreover, the figures for the growth inhibition in experiment [9] and in experiment [10] were 1.54% (inactive) and -2.65% (inactive), respectively. Moreover, the viability increase in experiment [11] is -3.09% (inactive). In addition, in [15], the RAM network inhibition was 6.26% (inactive).
